Inconclusive results are not listed. Where a call stands in place of a potency, no number is given. Activity calls are given as the source filed them. Unless noted, calls follow the shape of the dose curve; as a rule, active = well fitted curve in the direction sought with a large enough effect; inconclusive = small, poorly fitted or top-dose-only effect, or another doubt; inactive = no such curve, though single readings can be large; an effect the other way counts as inactive or inconclusive.
Assays:
[1] = qHTS Screen of the MIPE 4.0 Collection Against Ewings Sarcoma (TC32) (AID 1259256); also: nearly all actives have a fitted effect of over 45% in size; also: potency is read from the fitted curve at half-maximal effect
Excerpt: There is a large unmet medical need for treatments for Ewing sarcoma, a pediatric sarcoma. We sought to identify compounds that inhibited Ewing sarcoma cells in vitro with the goal to then test promising drugs in two drug combinations in vitro to look for synergistic drug combinations. Promising combinations would then proceed to additional validation, including in vivo testing.
Using the NCATS developed oncology compound library called the Mechanism of Interrogation Plate (MIPE), four Ewing sarcoma cell lines were evaluated (TC32, TC71, RDES, EW8). Compounds, in a 12-point titration series, were incubated with cells for 48 hours and the read out was cell viability (CellTiter-Glo from Promega). These initial experiments were used to select appropriate concentrations of each single agent for subsequent two-drug matrix combinations such that the concentrations in the matrices would span both activity and non-activity.
Cells, in the log phase of growth, were seeded in 5 uL of RPMI plus 5% FBS, […] L-glutamine, 100 U/ml penicillin and 100 ug/ml streptomycin into 1536-well solid-bottom white tissue culture treated Greiner Bio One Plates (789173-F) using a MultiDrop Combi (Thermofisher Scientific) dispenser and a small sterile cassette. […] Plates were incubated at room temperature for 10 minutes prior to reading the luminescence on the Viewlux (PerkinElmer). […]

[2] = Natriuretic polypeptide receptor (hNpr1) antagonism - Pilot counterscreen GloSensor control cell line (AID 1347045; calls by dose curve; also: series mostly up to about 38 µM)
Procedure, shortened: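 HEK293 cells carrying the GloSensor cGMP sensor (GIP/pGS-40F) were loaded with 2% GloSensor reagent for 2 h, exposed to compounds for 30 min, and then stimulated with 50 uM sodium nitroprusside for 20 min at room temperature.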

[3] = qHTS assay to identify small molecule inhibitors of chordoma cells - UCH-2 (AID 1259356); also: potency is read from the fitted curve at half-maximal effect
[4] = P-glycoprotein substrates identified in KB-8-5-11 adenocarcinoma cell line, qHTS therapeutic library screen (AID 1346987); also: nearly all actives have a fitted effect of over 65% in size; also: potency is read from the fitted curve at half-maximal effect
Procedure, shortened: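 KB-8-5-11: colchicine-selected sub-line of KB-3-1 over-expressing P-gp; assay medium lacked colchicine. 72 h drug exposure at 37 degree C, CellTiter-Glo.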

[5] = Identifying Small Molecule Inhibitors of Pancreatic Cancer Stem Cells (A2780, Spheroid) (AID 1259357);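 also: compound exposure lasted 48 h before the ATP luminescence read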
Procedure, shortened: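 Monolayer and spheroid cultures are compared. Spheroids form over 14 days in stem cell medium on hydrogel-coated low-attachment plates, then are exposed to compound for 48 h before CellTiter-Glo luminescence.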

[6] = Identifying Small Molecule Inhibitors of Pancreatic Cancer Stem Cells (SN12C, Adherent) (AID 1259358);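 also: cell survival measured after 48 h of compound exposure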
Procedure, shortened: (§1)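 Endpoint: ATP-based luminescence, 48 h drug exposure. Bortezomib at 9.2 uM final as full-kill control; DMSO vehicle as negative control; activity normalized between vehicle and cell-free wells.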

[7] = Identifying Small Molecule Inhibitors of Pancreatic Cancer Stem Cells (SN12C, Spheroid) (AID 1259360)
Excerpt: Progenitor-like cancer cells, often referred to as cancer stem cells (CSC), are believed to be the drivers of therapeutic resistance and rapid recurrence. CSCs are postulated to reside in specific niches characterized by low oxygen tension, limited nutrient supply, and high redox load. Selectively targeting CSC, alone or in combination with cytotoxic agents, as a means to produce durable remissions is an appealing concept. Modeling these cells in in vitro setting is an important step in finding new therapies and/or targets. Multiple reports highlight that forcing cells in culture into 3-dimensionaly architectures (spheroids) re-establishes key progenitor-like transcriptional signatures. Pancreatic cancer is among the diseases with the most dismal outlook which is driven, largely, by recurance following front-line therapies. […]
Multicellular tumor spheroids from Panc1, MiaPaCa-2, and the primary low-passage tissue culture line SB.06 were seeded in stem cell media (SCM) in nonadherent 6-well plates coated with hydrogel (Corning Life Sciences, Chelmsford, Mass) and pancreatic spheres generated for 14 days before screening. […] Plates were incubated at room temperature for 10 minutes prior to reading the luminescence on the Viewlux (PerkinElmer). […]

[8] = Identifying Small Molecule Inhibitors of Pancreatic Cancer Stem Cells (A278, Adherent) (AID 1259361);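 also: viability read after 48 h compound exposure; nearly all actives have a fitted effect of over 35% in size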
Procedure, shortened: as §1

C[C@@H]1C[C@@H]([C@H](O)CC2CC(=O)NC(=O)C2)C(=O)[C@@H](C)C1
Potency [1]: 0.132 µM (active)

COc1ccc(C(=O)N2CCCC2=O)cc1
Potency [1]: inactive | outcome [2]: inactive

COC(=O)C1=CCCN(C)C1
outcome [2]: inactive

C[C@]12CC[C@H](O)CC1=CC[C@@H]1[C@@H]2CC[C@]2(C)C(=O)CC[C@@H]12
Potency [3]: inactive | Potency [4]: inactive

COP(=O)(OC)C(O)C(Cl)(Cl)Cl (stereo not given)
Potency [3]: inactive | Potency [4]: inactive

C[C@@H]1O[C@@H](O[C@@H]2C=C3CC[C@@H]4[C@H](CC[C@]5(C)[C@@H](c6ccc(=O)oc6)CC[C@]45O)[C@@]3(C)CC2)[C@H](O)[C@H](O)[C@H]1O
Potency [3]: 0.0248 µM (active) | Potency [4]: 0.0197 µM (active)

CCNc1nc(Cl)nc(NCC)n1
Potency [3]: inactive | Potency [4]: inactive

CC1=C2[C@H]3OC(=O)[C@@H](C)[C@@H]3CC[C@@]2(C)C=CC1=O
Potency [3]: inactive | Potency [4]: inactive

OC(O)C(Cl)(Cl)Cl
Potency [3]: inactive | Potency [4]: inactive

CNC(=O)Oc1cccc2ccccc12
Potency [3]: inactive | Potency [4]: inactive

CCCCCCCCC(=O)NCc1ccc(O)c(OC)c1
Potency [3]: inactive | Potency [4]: inactive

CCOC(=O)c1cncn1C(C)c1ccccc1 (stereo not given)
Potency [3]: inactive | Potency [4]: inactive

Oc1c(Br)cc(Br)cc1Br
Potency [3]: inactive | Potency [4]: inactive

C#C[C@]1(O)CC[C@H]2[C@@H]3CCC4=CC(=O)CCC4=C3C=C[C@@]21CC
Potency [3]: inactive | Potency [4]: 2.06 µM (active)

CCN(Cc1ccc(Cl)nc1)/C(=C/[N+](=O)[O-])NC
Potency [3]: inactive | Potency [4]: inactive

C[C@]12CC[C@H]3[C@@H](CC=C4C[C@@H](O)CC[C@@]43C)[C@@H]1CC[C@@H]2O
Potency [3]: inactive | Potency [4]: 11.6 µM (active)

CC(C)[N+](C)(CCC(C(N)=O)(c1ccccc1)c1ccccc1)C(C)C
Potency [3]: inactive | Potency [4]: inactive

C[C@H](N)[C@H](O)c1ccc(O)c(O)c1
Potency [3]: inactive | Potency [4]: inactive

O=C(O)c1nn(Cc2ccc(Cl)cc2Cl)c2ccccc12
Potency [3]: inactive | outcome [5]: inactive | outcome [6]: inactive | outcome [7]: inactive | outcome [8]: inactive | Potency [4]: inactive | outcome [2]: inactive

C=CCOC(Cn1ccnc1)c1ccc(Cl)cc1Cl (stereo not given)
Potency [3]: inactive | Potency [4]: 20.6 µM (active)

c1ccc2nc(N3CCNCC3)ccc2c1
Potency [3]: inactive | Potency [4]: inactive

CN1[C@@H]2CC[C@H]1CC(OC(=O)c1cc(Cl)cc(Cl)c1)C2 (stereo not given in full)
Potency [3]: inactive

O=C1NCN(c2ccccc2)C12CCN(CCCOc1ccc(F)cc1)CC2
Potency [3]: inactive

CCS(=O)(=O)C(C)(C)S(=O)(=O)CC
Potency [3]: inactive | Potency [4]: inactive

C[N+]1(C)[C@@H]2CC[C@H]1CC(OC(=O)C(CO)c1ccccc1)C2 (stereo not given in full)
Potency [3]: inactive | Potency [4]: inactive

NCc1cccnc1
Potency [3]: inactive | Potency [4]: inactive

CN(C)C(=O)Oc1cc(OC(=O)N(C)C)cc(C(O)CNC(C)(C)C)c1 (stereo not given)
Potency [3]: inactive | Potency [4]: inactive

CC(Cc1ccccc1)NCc1ccccc1Cl (stereo not given)
Potency [3]: inactive | Potency [4]: inactive

COc1cc(N)c(Cl)cc1C(=O)NC1CN2CCC1CC2 (stereo not given)
Potency [3]: inactive | Potency [4]: inactive

C[C@@H]1CN(C2CCC(C#N)(c3ccc(F)cc3)CC2)CC[C@]1(C(=O)O)c1ccccc1 (stereo not given in full)
Potency [3]: inactive | Potency [4]: inactive

C[N+](C)(C)CCOC(=O)C(O)(c1ccccc1)c1ccccc1
Potency [3]: inactive | Potency [4]: inactive

c1cc2c(c(N3CCNCC3)c1)OCCO2
Potency [3]: inactive | Potency [4]: inactive

CC(C)NCC(O)c1ccc(N)c(C#N)c1 (stereo not given)
Potency [3]: inactive | Potency [4]: inactive

Cc1c(Cl)c(=O)oc2cc(OP(=O)(OCCCl)OCCCl)ccc12
Potency [3]: inactive | Potency [4]: 6.51 µM (active)

C[C@]12Cc3nonc3C[C@@H]1CC[C@@H]1[C@@H]2CC[C@@]2(C)[C@H]1CC[C@]2(C)O
Potency [3]: inactive | Potency [4]: 5.8 µM (active)

CC(C)(C)OC(=O)c1ncn2c1[C@@H]1CCCN1C(=O)c1c(Br)cccc1-2
Potency [3]: inactive | Potency [4]: inactive

CCC1(c2ccccc2)CCC(=O)NC1=O (stereo not given)
Potency [3]: inactive | Potency [4]: inactive

CCCCCCCCCCCC[N+](C)(C)CCOc1ccccc1
Potency [3]: inactive | Potency [4]: inactive

CC(C)C(Br)C(=O)NC(N)=O (stereo not given)
Potency [3]: inactive | Potency [4]: inactive

O=c1n(Cl)c(=O)n(Cl)c(=O)n1Cl
Potency [3]: inactive | Potency [4]: inactive

C[C@H]1C(=O)O[C@@H]2CCN3CC=C(COC(=O)[C@](C)(O)[C@]1(C)O)[C@H]23
Potency [3]: inactive | Potency [4]: inactive

CN1C(=O)CN=C(c2ccccc2)c2cc([N+](=O)[O-])ccc21
Potency [3]: inactive

NC(=O)CN1CCCC1=O
outcome [2]: inactive

From PubChem BioAssay (NCATS)
